For one test, the target named is Albumin (Bos taurus) (UniProt P02769). As to the kind of experiment: bovine serum albumin binders on microarray, profiling panel, artefact control for SMM control protein annotation, biochemical, small-molecule microarray, Alexa647 label, 635/667 nm fluorescence (AID 1118).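 Also: score merges 667 nm emission intensity and signal-to-noise per printed compound spot.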 As to conditions: BSA-A647 binding, fluorescence 635 nm, higher = more signal.
Test [1] can be described thus: small-molecule microarray binders of probe aXIP, primary screen, biochemical, NeuroSMM set, 635/667 nm fluorescence (AID 1119).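 Also: probe is the protein aXip251-270 applied at 1 µg/mL to compound-printed slides; binding of probe to printed compounds measured as 667 nm fluorescence plus signal to noise.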 Particulars: higher = more signal, called active from +8 up or from −8 down.
Test [2] in a line: small-molecule binders of probe aNOTCH3, primary screen, biochemical, small-molecule microarray, 635/667 nm fluorescence (AID 1120).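 Also: probe is a biotin-tagged antibody raised against NOTCH3 rather than NOTCH3 protein; score merges spot fluorescence near 667 nm with spot signal to noise.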 Particulars: higher = more signal.
Test [3] in a line: small-molecule binders of probe aNOTCH2, primary screen, biochemical, small-molecule microarray, 635/667 nm fluorescence (AID 1121).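 Also: score merges feature fluorescence read at 667 nm with its signal to noise.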 Particulars: higher = more signal.
The target of test [4] is Carbonic anhydrase 2 (Homo sapiens) (UniProt P00918). As to the kind of experiment: CAII small-molecule binders, profiling panel, biochemical, small-molecule microarray, Alexa647-labelled CAII (AID 1122). As to conditions: CAII-A647 binding fluorescence, higher = more signal.
Test [5] is described as follows: COS7 lysate on small-molecule microarray, probe aHis, 635 nm (AID 1123).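 Also: z-score combines 667nm fluorescence intensity with signal-to-noise per printed compound spot.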 As to conditions: COS7 cell lysate, fluorescence, higher = more signal.
The nature of test [6]: compound binding in COS7 lysate, probe aLAP1, primary screen, cell lysate, small-molecule microarray (AID 1124).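 Also: lysate comes from COS7 cells expressing LAP1 and is applied at 0.3 µg/mL; score merges spot fluorescence near 667 nm with signal-to-noise over triplicate slides.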 Particulars: probe aLAP1, fluorescence, higher = more signal.
Another test deals with Sam68 (KHDRBS1). As to the kind of experiment: Sam68 small-molecule binders, primary screen, biochemical, small-molecule microarray, 635 nm fluorescence (AID 1125).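 Also: score merges 667 nm channel intensity with signal to noise over triplicate slides.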 As to conditions: small-molecule microarray binding, higher = more signal.
For test [7], the system named is Chordin-like protein 2 (CHRDL2). In words: CHRDL2 small-molecule binders, primary screen, biochemical, small-molecule microarray, 635 nm fluorescence (AID 1126).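 Also: printed compound slides probed with Chrdl2 protein at 4 µg/mL for 1 h at 4 C; score merges 667 nm emission intensity with signal to noise over three replicate slides.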 As to conditions: small-molecule microarray binding, fluorescence 635 nm; higher = more signal.
In test [8] the target is Concanavalin-A (Canavalia ensiformis) (UniProt P02866). As to the kind of experiment: ConA small-molecule binders, primary screen, artefact control for SMM control protein annotation, biochemical, small-molecule microarray, Alexa647 label, 635 nm (AID 1127).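 Also: z combines 667 nm emission intensity with signal-to-noise across three replicate slides.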 Particulars: ConA-A647 binding fluorescence, higher = more signal.

Activity calls are given as the source filed them.

Albumin (Bos taurus), sequence (P02769 whole entry, looked up): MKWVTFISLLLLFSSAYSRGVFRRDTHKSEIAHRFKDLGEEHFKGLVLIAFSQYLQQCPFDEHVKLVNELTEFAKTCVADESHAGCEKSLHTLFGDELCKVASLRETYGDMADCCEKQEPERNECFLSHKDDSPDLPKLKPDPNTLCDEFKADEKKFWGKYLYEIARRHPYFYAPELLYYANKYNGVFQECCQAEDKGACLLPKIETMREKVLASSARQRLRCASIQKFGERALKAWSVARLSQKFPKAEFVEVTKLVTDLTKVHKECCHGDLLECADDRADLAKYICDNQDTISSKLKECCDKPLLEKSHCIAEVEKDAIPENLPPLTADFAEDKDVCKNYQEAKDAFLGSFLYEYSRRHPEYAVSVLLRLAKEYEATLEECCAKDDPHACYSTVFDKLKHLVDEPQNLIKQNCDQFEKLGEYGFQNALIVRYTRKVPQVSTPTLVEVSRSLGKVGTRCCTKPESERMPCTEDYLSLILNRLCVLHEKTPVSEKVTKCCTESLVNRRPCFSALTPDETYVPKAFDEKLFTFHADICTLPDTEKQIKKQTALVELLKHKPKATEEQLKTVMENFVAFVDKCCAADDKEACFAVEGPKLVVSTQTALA
Concanavalin-A (Canavalia ensiformis), sequence (P02866 whole entry, looked up): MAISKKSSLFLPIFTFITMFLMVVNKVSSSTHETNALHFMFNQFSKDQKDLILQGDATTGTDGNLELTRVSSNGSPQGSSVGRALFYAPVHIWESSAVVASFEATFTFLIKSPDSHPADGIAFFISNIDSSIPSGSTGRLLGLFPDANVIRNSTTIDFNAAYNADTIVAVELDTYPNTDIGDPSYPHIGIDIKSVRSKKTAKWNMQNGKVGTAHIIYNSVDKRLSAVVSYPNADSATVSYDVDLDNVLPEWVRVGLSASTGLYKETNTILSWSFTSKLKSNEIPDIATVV

With `CC(C)C[C@@H]1NC(=O)[C@H]2C[C@@H](C(=O)NCCCCCCNC(=O)CS)[C@@H](c3ccc(O)cc3)N2C1=O`, the composite z-score was 0.291 in the test with Albumin (Bos taurus); -0.0581 in [2]; 0.0018 in test [3]; 0.665 in [4]; 1.73 in test [5]; 0.0905 in [6]. Besides, the composite z-score with Sam68 (KHDRBS1) was 1.3; in [7], 0.986; in test [8], 1.11. In test [1], the composite Z-score is 0.741 (inactive).

For `CC1CC/C=C\[C@H]2OC34C=CCN(c5ccc(Cl)cc5)C(=O)[C@H]3N(CCCO)C(=O)[C@]4(C)C2C(=O)O1` (stereo not given in full), the composite z-score is 0.784 with Albumin (Bos taurus); -0.235 in [2]; -0.18 in [3]; 0.931 in test [4]; -0.42 in [5]; 0.569 in test [6]. For the same molecule, the composite z-score with Sam68 (KHDRBS1) was -0.38; in test [7], -1.39; in test [8], -0.749. Also, the composite Z-score in [1] is 0.182 (inactive).

Take `C=CCC(OC(C)=O)[C@@H]1[C@@H](N(Cc2ccc(-c3cccc(C(F)(F)F)c3)o2)C(=O)c2cccc3ccccc23)c2cc(OCCCO)ccc2N1C(=O)c1ccc2ccccc2n1` (stereo not given in full): the composite z-score is -0.197 in the test with Albumin (Bos taurus); 0.0248 in [2]; -0.103 in test [3]; -0.162 in test [4]; 0.385 in test [5]; -0.202 in [6]. Moreover, the composite z-score was -0.258 in the test with Sam68 (KHDRBS1), 0.328 in [7] and -0.18 in test [8]. Moreover, the composite Z-score in [1] was -0.116 (inactive).

With `CCCCC=C[C@@H](NC(=O)c1ccc(C(F)(F)F)cc1)c1ccccc1`, the composite z-score with Albumin (Bos taurus) was -0.81; in [2], -0.165; in test [3] it was -0.125; in [4], -0.273; in [5], 0.0379; in [6], -0.0554. Also, the composite z-score with Sam68 (KHDRBS1) is -0.0265; in [7], -0.94; in [8], -0.792. Also, the composite Z-score in test [1] is 0.734 (inactive).

With `N#Cc1ccc(C(O)C2C=CC3C(=O)N(c4ccccc4)C(=O)C3N2Nc2ccc([N+](=O)[O-])cc2)cc1` (stereo not given), the composite z-score with Albumin (Bos taurus) was 0.895; in test [2] it was 0.0749; in test [3], 0.0912; in [4] it was 0.748; in [5] it was 2.45; in test [6], 1.05. Moreover, the values for the composite z-score (with Sam68 (KHDRBS1); in test [7]; in test [8]) were 1.28, -0.558 and 1.23, respectively. In test [1], the composite Z-score is 0.453 (inactive).

Turning to `COC(=O)[C@@]1(Cc2ccc(F)cc2)[C@H]2c3cc(C(=O)N(C)C)n(CCN4CCOCC4)c3C[C@H]2CN1C(=O)c1ccccc1`, the composite z-score with Albumin (Bos taurus) turned out to be 0.851; in test [2], 0.296; in [3] it was 0.739; in test [4], 0.39; in test [5], 2.08; in test [6] it was 0.0192. For the same molecule, the composite z-score in the test with Sam68 (KHDRBS1) is -0.0247; in test [7], -0.361; in [8], 0.618. In addition, the composite Z-score in [1] is -0.34 (inactive).

As for `COCCOC(=O)N1C(=O)[C@@]2(c3ccccc31)[C@H](c1ccc(OCCO)cc1)N1[C@H](c3ccccc3)[C@H](c3ccccc3)OC(=O)[C@H]1[C@@H]2C(=O)N1CCN(c2ncccn2)CC1`, the composite z-score was determined as 0.0718 with Albumin (Bos taurus); 0.146 in test [2]; 0.0248 in test [3]; 0.351 in [4]; 1.78 in [5]; 0.282 in test [6]. The results for the composite z-score (in the test on Sam68 (KHDRBS1); in test [7]; in test [8]) were 1.3, 0.756 and 1.1, respectively. Further, in test [1], the composite Z-score is -0.216 (inactive).

In the case of `CC(=O)n1cc(C(O)C2C=CC3C(=O)N(c4ccccc4)C(=O)C3N2Nc2ccccc2F)c2ccccc21` (stereo not given), the composite z-score in the test with Albumin (Bos taurus) is 0.332; in test [2] it was -0.189; in test [3], -0.162; in test [4] it was 0.754; in [5], 1.84; in [6], 0.386. In addition, the composite z-score in the test on Sam68 (KHDRBS1) was 0.505; in test [7], -0.997; in [8], 0.76. The composite Z-score in [1] is 0.169 (inactive).

Regarding `NC(=O)NCC#Cc1ccc2c(c1)[C@]1(C(=O)N2)[C@H](C(=O)Nc2nc3ccccc3s2)[C@H]2C(=O)O[C@H](c3ccccc3)[C@H](c3ccccc3)N2[C@@H]1c1ccc(OCCO)cc1`, the composite z-score with Albumin (Bos taurus) was 0.0054; in test [2] it was -0.0956; in test [3], -0.238; in [4] it was 0.136; in [5] it was 0.408; in test [6], 0.109. Besides, the figures for the composite z-score (in the test with Sam68 (KHDRBS1); in test [7]; in test [8]) were -0.137, -0.258 and 0.318, respectively. Moreover, in test [1], the composite Z-score is 0.367 (inactive).

`CCOC(=O)C1=CC[C@@H](c2ccccc2)N(S(=O)(=O)C[Si](C)(C)C)[C@H]1c1ccccc1`: the composite z-score with Albumin (Bos taurus) was 0.873; in test [2] it was 0.138; in [3], -0.0079; in test [4], 0.605; in test [5] it was 1.27; in test [6], -0.203. For the same molecule, the composite z-score is 1.34 in the test with Sam68 (KHDRBS1), 0.302 in [7] and 1.02 in [8]. For the same molecule, the composite Z-score in test [1] was -0.17 (inactive).

As for `CC(C)CNC(=O)[C@@H]1c2ccccc2C(=O)N(C2Cc3ccccc3C2)[C@H]1c1ccc(CO)cc1`, the composite z-score was -0.191 with Albumin (Bos taurus); -0.219 in test [2]; -0.0984 in test [3]; 0.687 in test [4]; 0.284 in test [5]; 1.45 in [6]. Also, the composite z-score in the test on Sam68 (KHDRBS1) was 0.547; in test [7] it was -0.0902; in test [8], 0.378. Besides, the composite Z-score in test [1] was -0.577 (inactive).

As to `COCCOC(=O)N1C(=O)[C@@]2(c3cc(C#CC4(O)CCCCCC4)ccc31)[C@H](c1ccc(OCCO)cc1)N1[C@H](c3ccccc3)[C@H](c3ccccc3)OC(=O)[C@H]1[C@@H]2C(=O)N1CCCCCCC1`, the composite z-score turned out to be 0.571 in the test with Albumin (Bos taurus); 1.14 in [2]; 0.0899 in [3]; 0.357 in test [4]; 2.47 in test [5]; 1.02 in test [6]. Also, the composite z-score with Sam68 (KHDRBS1) was found to be 1.31; in test [7], 0.744; in test [8] it was 1.15. Also, the composite Z-score in test [1] was 1.12 (inactive).

For `CC(=O)NCCCC[C@@H]1NC(=O)[C@@H]2C[C@H](C(=O)NCCCCCC[N+](C)(C)C)[C@H](c3ccc(O)cc3)N2C1=O`, the composite z-score with Albumin (Bos taurus) was -0.78; in test [2] it was -0.0611; in test [3], -0.0173; in test [4], 0.188; in test [5] it was 1.17; in test [6], -0.414. Moreover, the composite z-score with Sam68 (KHDRBS1) came to 0.992; in test [7] it was 0.965; in [8], 0.301. The composite Z-score in [1] is 0.0461 (inactive).

Consider `COC(=O)[C@@]1(Cc2ccccc2)[C@@H]2[C@@H](CC(=O)[C@H]2CC(=O)C(=O)N(C)C)CN1C(=O)c1ccccc1`, for which the composite z-score with Albumin (Bos taurus) is 0.579; in [2], -0.0288; in test [3] it was -0.0928; in test [4], 0.838; in test [5], 2.87; in [6] it was 0.712. Also, the composite z-score is -0.125 in the test on Sam68 (KHDRBS1), -0.641 in test [7] and 0.596 in test [8]. Besides, in test [1], the composite Z-score was -0.077 (inactive).

As to `COCCOC(=O)N1C(=O)[C@@]2(c3cc(C#CC4=CCCCC4)ccc31)[C@H](C(=O)N1CCN(c3ncccn3)CC1)[C@H]1C(=O)O[C@H](c3ccccc3)[C@H](c3ccccc3)N1[C@@H]2c1ccccc1OCCO`, the composite z-score was 0.768 with Albumin (Bos taurus); 0.0433 in test [2]; -0.0928 in test [3]; 0.169 in test [4]; 1.8 in [5]; 0.35 in test [6]. Also, the composite z-score in the test with Sam68 (KHDRBS1) was determined as 1.31; in test [7], 0.277; in [8], 1.11. Moreover, the composite Z-score in test [1] was 0.0421 (inactive).

These data come from PubChem BioAssay.
